# Experiments:
# Test in all cases: DAPPL (digital affinity profiling via proximity ligation, sequencing); 10 mM Tris-HCl pH 7.5, 50 mM NaCl, 1 mM DTT, 4% glycerol, room temperature, 30 min; GST-TFs on glutathione beads, 16-mer random dsDNA library, 0.1% formaldehyde crosslink after washing; high values mean tight binding
# [1] = target: T1, FLI1 (Homo sapiens, UniProt Q01543 1-452); conditions: protein: recombinant; tags: N-terminal GST; dsDNA, one strand shown
# T1 sequence: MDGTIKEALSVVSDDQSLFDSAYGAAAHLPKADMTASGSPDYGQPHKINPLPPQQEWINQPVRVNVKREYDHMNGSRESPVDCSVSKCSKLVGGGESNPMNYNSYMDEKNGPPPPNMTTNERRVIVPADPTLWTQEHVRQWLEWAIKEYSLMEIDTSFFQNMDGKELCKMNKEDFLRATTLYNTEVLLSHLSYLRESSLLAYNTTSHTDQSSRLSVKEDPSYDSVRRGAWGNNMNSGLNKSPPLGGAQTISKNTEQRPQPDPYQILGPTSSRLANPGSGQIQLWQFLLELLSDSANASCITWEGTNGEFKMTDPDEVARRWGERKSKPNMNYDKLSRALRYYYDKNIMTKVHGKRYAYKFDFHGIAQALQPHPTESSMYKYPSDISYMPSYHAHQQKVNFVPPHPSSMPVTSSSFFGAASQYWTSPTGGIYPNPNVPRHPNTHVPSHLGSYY
# Outline: (§1)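 Pools of DNA-barcoded human transcription factors, expressed in yeast as GST fusions on glutathione beads and combined with a tag-only sample, were incubated with 200 nmole of a 16-mer random double-stranded DNA library. Incubation took 30 min at room temperature in Tris/NaCl/DTT/glycerol buffer and was followed by washing, 0.1% formaldehyde crosslinking, proximity ligation (BsaI/T4 ligase, 1 h, 37 °C), PCR amplification and sequencing on an Illumina NextSeq500. Binding signal is the ratio of a hexamer's read frequency for a factor to its frequency for the tag-only sample.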
# [2] = target: T2, ELK1 (Homo sapiens, UniProt P19419 1-428); conditions: protein: recombinant; tags: N-terminal GST; dsDNA, one strand shown
# T2 sequence: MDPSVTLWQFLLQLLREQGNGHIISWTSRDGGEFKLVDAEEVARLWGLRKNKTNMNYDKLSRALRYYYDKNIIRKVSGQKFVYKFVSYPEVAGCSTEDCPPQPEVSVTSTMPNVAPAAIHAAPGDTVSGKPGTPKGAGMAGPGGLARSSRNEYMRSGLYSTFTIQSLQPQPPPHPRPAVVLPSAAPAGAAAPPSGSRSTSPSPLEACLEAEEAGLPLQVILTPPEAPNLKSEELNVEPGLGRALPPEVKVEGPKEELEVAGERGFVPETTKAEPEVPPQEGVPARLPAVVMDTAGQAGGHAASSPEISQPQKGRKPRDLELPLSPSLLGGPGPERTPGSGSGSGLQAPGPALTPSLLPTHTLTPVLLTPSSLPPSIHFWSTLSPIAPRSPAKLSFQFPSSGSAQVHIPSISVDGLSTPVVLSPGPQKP
# Outline: as §1
# [3] = target: T3, GABPA (Homo sapiens, UniProt Q06546 1-454); conditions: protein: recombinant; tags: N-terminal GST; dsDNA, one strand shown
# T3 sequence: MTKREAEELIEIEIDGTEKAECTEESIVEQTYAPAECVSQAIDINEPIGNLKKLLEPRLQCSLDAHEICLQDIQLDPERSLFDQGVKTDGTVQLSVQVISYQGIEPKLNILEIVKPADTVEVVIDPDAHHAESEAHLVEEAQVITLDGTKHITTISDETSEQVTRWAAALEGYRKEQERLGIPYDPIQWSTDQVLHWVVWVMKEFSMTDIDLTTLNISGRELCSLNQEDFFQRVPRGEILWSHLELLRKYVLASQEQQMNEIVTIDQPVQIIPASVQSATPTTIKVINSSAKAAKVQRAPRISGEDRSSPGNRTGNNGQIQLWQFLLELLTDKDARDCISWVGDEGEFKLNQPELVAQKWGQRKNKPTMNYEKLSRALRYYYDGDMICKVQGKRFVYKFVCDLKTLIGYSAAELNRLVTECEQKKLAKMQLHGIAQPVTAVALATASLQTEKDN
# Outline: as §1
# [4] = target: T4, ERG (Homo sapiens, UniProt P11308 1-479); conditions: protein: recombinant; tags: N-terminal GST; dsDNA, one strand shown
# T4 sequence: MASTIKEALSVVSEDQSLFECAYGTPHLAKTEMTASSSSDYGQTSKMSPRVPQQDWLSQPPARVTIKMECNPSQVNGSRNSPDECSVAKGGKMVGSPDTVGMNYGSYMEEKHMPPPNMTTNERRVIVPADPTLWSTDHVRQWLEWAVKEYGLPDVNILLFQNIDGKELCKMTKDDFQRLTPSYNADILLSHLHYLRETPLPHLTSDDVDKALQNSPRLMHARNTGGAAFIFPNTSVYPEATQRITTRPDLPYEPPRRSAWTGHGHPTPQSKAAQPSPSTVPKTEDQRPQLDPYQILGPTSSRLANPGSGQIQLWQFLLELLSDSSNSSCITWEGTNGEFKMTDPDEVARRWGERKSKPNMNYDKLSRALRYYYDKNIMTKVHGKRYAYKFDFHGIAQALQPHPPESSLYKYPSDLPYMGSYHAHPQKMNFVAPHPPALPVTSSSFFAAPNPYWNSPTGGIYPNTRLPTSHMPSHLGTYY
# Outline: as §1
# [5] = target: ELF1 (Homo sapiens, UniProt P32519 1-619); conditions: protein: recombinant; tags: N-terminal GST; dsDNA, one strand shown
# Sequence of ELF1 (P32519 whole entry): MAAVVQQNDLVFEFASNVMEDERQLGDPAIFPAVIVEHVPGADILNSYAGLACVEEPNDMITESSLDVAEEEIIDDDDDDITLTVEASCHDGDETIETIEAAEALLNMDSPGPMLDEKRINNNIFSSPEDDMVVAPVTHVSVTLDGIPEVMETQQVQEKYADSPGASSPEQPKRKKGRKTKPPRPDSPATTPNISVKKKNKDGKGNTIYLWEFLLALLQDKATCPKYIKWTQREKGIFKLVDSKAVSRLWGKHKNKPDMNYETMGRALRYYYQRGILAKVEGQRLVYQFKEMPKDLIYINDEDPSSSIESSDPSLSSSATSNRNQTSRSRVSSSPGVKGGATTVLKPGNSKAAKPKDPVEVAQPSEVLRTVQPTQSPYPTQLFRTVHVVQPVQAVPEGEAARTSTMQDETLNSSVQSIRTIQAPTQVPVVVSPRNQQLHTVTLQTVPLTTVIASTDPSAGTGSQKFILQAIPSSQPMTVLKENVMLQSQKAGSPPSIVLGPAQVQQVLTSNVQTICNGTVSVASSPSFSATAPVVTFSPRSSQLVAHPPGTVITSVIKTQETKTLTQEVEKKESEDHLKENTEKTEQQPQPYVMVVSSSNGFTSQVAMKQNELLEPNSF
# Outline: as §1
# [6] = target: T5, EHF (Homo sapiens, UniProt Q9NZC4 1-300); conditions: protein: recombinant; tags: N-terminal GST; dsDNA, one strand shown
# T5 sequence: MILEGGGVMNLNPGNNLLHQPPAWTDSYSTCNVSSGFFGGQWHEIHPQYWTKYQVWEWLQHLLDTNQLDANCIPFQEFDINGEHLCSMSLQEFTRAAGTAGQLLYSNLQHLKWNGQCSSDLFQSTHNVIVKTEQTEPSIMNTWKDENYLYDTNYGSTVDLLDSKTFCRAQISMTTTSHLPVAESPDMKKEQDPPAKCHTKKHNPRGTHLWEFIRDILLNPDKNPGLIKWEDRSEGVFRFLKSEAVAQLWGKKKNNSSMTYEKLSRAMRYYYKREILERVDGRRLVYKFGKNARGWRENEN
# Outline: as §1
# [7] = target: SPI1 (Homo sapiens, UniProt P17947 1-270); conditions: protein: recombinant; tags: N-terminal GST; dsDNA, one strand shown
# Outline: as §1
# [8] = target: SPIB (Homo sapiens, UniProt Q01892 1-262); conditions: protein: recombinant; tags: N-terminal GST; dsDNA, one strand shown
# Sequence of SPIB (Q01892 whole entry): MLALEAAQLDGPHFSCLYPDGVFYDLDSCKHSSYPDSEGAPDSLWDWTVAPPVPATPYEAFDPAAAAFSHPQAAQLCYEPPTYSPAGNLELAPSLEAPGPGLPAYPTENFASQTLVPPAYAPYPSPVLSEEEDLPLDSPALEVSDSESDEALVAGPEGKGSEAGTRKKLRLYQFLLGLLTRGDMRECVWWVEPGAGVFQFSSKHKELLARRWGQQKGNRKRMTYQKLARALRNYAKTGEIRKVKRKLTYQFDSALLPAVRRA
# Outline: as §1
# [9] = target: T6, ELK3 (Homo sapiens, UniProt P41970 1-407); conditions: protein: recombinant; tags: N-terminal GST; dsDNA, one strand shown
# T6 sequence: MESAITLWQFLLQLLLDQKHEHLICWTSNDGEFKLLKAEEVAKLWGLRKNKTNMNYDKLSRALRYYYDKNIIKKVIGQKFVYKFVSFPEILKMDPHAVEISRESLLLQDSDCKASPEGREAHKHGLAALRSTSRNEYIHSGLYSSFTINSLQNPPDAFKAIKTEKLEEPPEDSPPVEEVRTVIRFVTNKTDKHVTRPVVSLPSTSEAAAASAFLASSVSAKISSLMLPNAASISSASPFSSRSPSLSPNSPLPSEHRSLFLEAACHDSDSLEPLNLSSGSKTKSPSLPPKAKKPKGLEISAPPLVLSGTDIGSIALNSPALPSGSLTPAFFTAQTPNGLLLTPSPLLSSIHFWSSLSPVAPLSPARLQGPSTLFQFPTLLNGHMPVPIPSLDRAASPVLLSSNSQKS
# Outline: as §1
# [10] = target: T7, FEV (Homo sapiens, UniProt Q99581 1-238); conditions: protein: recombinant; tags: N-terminal GST; dsDNA, one strand shown
# T7 sequence: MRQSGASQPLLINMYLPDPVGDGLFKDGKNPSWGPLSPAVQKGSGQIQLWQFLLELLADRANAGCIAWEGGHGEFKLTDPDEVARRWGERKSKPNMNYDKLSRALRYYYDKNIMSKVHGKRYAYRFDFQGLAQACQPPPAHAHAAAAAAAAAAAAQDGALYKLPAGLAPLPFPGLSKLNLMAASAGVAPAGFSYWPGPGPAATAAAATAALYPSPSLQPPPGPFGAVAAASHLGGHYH
# Outline: as §1
# [11] = target: ETV5 (Homo sapiens, UniProt P41161 1-510); conditions: protein: recombinant; tags: N-terminal GST; dsDNA, one strand shown
# Sequence of ETV5 (P41161 whole entry): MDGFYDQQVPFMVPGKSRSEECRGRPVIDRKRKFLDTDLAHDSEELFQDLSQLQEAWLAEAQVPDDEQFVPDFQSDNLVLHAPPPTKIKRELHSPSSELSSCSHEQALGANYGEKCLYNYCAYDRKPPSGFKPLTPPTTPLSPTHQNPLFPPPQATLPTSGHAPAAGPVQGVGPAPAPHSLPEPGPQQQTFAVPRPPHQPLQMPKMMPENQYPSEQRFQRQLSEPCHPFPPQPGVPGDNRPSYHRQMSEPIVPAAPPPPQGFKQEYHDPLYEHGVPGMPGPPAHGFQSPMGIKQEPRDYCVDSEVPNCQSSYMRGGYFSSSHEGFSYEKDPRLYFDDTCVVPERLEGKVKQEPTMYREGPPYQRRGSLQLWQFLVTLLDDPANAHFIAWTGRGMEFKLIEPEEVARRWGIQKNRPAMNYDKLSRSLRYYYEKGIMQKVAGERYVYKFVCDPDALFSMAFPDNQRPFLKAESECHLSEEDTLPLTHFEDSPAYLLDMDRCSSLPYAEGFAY
# Outline: as §1
# [12] = target: HSF1 (Homo sapiens, UniProt Q00613 1-529); conditions: protein: recombinant; tags: N-terminal GST; chain copies: 3; dsDNA, one strand shown
# Sequence of HSF1 (Q00613 whole entry): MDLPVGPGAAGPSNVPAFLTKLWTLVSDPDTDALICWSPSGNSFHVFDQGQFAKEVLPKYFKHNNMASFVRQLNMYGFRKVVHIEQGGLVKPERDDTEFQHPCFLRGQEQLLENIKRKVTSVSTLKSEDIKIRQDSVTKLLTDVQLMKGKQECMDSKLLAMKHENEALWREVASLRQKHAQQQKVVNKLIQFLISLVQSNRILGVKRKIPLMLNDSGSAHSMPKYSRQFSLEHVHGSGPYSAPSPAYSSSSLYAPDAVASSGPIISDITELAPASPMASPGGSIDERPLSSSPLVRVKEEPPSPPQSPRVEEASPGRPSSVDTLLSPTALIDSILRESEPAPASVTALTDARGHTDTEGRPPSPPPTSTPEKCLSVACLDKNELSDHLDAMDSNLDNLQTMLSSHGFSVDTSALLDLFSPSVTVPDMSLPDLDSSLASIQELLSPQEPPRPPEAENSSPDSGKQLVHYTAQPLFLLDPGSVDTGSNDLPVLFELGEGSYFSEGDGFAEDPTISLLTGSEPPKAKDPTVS
# Outline: as §1
# [13] = target: T8, SPIC (Homo sapiens, UniProt Q8N5J4 1-248); conditions: protein: recombinant; tags: N-terminal GST; dsDNA, one strand shown
# T8 sequence: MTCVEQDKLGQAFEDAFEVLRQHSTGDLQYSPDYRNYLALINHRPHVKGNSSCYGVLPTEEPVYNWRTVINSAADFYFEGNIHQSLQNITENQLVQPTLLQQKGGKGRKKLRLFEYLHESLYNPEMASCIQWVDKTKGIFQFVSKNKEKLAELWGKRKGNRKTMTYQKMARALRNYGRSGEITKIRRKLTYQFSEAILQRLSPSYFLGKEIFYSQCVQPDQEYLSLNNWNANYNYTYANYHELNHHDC
# Outline: as §1
# [14] = target: ELF4 (Homo sapiens, UniProt Q99607 1-663); conditions: protein: recombinant; tags: N-terminal GST; dsDNA, one strand shown
# Sequence of ELF4 (Q99607 whole entry): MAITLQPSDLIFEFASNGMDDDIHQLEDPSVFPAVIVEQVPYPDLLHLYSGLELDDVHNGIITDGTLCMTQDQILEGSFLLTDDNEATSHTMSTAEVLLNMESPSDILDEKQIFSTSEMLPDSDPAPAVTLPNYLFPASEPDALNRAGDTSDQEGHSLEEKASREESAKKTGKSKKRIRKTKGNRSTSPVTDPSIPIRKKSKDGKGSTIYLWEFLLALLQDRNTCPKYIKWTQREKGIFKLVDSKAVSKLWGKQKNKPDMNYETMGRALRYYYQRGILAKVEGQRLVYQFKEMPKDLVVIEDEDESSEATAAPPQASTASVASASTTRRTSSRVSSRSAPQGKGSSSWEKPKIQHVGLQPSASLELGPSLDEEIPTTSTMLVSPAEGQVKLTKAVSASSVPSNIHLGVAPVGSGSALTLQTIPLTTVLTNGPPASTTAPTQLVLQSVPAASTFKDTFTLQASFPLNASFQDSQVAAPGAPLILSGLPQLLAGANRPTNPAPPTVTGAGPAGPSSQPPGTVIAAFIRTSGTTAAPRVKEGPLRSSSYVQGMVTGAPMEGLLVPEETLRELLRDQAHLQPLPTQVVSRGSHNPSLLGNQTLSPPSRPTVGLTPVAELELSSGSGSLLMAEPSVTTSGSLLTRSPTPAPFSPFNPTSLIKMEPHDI
# Outline: as §1
# [15] = target: T9, ELK4 (Homo sapiens, UniProt P28324-2 1-405); conditions: protein: recombinant; tags: N-terminal GST; dsDNA, one strand shown
# T9 sequence: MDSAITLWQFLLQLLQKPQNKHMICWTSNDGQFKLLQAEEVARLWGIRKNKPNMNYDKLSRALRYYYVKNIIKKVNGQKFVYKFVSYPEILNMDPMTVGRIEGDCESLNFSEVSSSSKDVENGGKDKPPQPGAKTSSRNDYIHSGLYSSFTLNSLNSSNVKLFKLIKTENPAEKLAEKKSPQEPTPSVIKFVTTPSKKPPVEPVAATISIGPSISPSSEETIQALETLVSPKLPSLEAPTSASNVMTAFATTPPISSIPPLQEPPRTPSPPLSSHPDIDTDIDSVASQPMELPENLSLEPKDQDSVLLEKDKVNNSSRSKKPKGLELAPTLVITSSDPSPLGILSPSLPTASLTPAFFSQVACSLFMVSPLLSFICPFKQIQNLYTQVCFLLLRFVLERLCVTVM
# Outline: as §1
# [16] = target: T10, ETV2 (Homo sapiens, UniProt O00321 1-342); conditions: protein: recombinant; tags: N-terminal GST; dsDNA, one strand shown
# T10 sequence: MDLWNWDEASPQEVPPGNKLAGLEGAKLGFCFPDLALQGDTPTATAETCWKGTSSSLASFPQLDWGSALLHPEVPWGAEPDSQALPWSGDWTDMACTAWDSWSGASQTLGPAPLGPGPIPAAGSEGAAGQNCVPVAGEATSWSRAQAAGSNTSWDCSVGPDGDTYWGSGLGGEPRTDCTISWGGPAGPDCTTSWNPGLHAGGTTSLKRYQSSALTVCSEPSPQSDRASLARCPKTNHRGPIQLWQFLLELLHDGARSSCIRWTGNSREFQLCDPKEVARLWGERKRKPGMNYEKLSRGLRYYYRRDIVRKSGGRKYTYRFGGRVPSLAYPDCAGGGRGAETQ
# Outline: as §1
# [17] = target: T11, ELF3 (Homo sapiens, UniProt P78545 1-371); conditions: protein: recombinant; tags: N-terminal GST; dsDNA, one strand shown
# T11 sequence: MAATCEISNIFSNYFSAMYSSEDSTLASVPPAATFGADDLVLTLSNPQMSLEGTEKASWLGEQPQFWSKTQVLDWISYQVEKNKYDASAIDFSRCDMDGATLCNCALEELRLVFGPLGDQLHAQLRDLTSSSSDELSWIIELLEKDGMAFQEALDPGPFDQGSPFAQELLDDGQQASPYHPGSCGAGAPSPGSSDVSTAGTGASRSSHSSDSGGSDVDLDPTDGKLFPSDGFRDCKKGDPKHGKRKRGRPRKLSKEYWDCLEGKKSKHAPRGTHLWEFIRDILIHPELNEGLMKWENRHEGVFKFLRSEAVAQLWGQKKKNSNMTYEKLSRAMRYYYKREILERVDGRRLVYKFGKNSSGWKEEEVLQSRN
# Outline: as §1
# [18] = target: CRX (Homo sapiens, UniProt O43186 1-299); conditions: protein: recombinant; tags: N-terminal GST; dsDNA, one strand shown
# Sequence of CRX (O43186 whole entry): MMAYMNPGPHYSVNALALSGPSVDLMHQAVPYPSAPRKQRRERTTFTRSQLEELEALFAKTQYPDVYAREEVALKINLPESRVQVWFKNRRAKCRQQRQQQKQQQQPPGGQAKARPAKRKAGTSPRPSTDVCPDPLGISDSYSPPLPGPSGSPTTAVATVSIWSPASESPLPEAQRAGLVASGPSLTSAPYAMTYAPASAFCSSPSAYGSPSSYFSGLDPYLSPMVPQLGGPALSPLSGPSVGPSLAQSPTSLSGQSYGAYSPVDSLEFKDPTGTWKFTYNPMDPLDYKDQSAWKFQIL
# Outline: as §1
# [19] = target: ETV1 (Homo sapiens, UniProt P50549 1-477); conditions: protein: recombinant; tags: N-terminal GST; dsDNA, one strand shown
# Sequence of ETV1 (P50549 whole entry): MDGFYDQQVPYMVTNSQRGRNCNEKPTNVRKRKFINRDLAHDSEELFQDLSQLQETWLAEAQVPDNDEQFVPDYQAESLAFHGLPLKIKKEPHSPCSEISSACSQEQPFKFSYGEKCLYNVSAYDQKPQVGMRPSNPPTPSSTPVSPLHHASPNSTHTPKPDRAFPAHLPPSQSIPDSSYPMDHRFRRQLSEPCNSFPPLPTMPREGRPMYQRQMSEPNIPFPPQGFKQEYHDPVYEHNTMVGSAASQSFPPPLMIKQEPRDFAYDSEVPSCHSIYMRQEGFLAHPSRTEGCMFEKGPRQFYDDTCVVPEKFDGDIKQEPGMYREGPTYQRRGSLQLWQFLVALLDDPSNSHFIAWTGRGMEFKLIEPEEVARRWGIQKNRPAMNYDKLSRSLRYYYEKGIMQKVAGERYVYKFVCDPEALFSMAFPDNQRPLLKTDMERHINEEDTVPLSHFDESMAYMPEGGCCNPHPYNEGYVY
# Outline: as §1
sequence,measurement,setting,value
TTTGCT,binding signal,[1],"1.25 fold enrichment (6-mer frequency, TF over GST control)"
same,binding signal,[2],"1.17 fold enrichment (6-mer frequency, TF over GST control)"
same,binding signal,[3],"1.29 fold enrichment (6-mer frequency, TF over GST control)"
same,binding signal,[4],"1.18 fold enrichment (6-mer frequency, TF over GST control)"
same,binding signal,[5],"1.21 fold enrichment (6-mer frequency, TF over GST control)"
same,binding signal,[6],"1.18 fold enrichment (6-mer frequency, TF over GST control)"
same,binding signal,[7],"1.21 fold enrichment (6-mer frequency, TF over GST control)"
same,binding signal,[8],"1.24 fold enrichment (6-mer frequency, TF over GST control)"
same,binding signal,[9],"1.25 fold enrichment (6-mer frequency, TF over GST control)"
same,binding signal,[10],"1.16 fold enrichment (6-mer frequency, TF over GST control)"
same,binding signal,[11],"1.2 fold enrichment (6-mer frequency, TF over GST control)"
same,binding signal,[12],"1.47 fold enrichment (6-mer frequency, TF over GST control)"
same,binding signal,[13],"1.22 fold enrichment (6-mer frequency, TF over GST control)"
same,binding signal,[14],"1.27 fold enrichment (6-mer frequency, TF over GST control)"
same,binding signal,[15],"1.36 fold enrichment (6-mer frequency, TF over GST control)"
same,binding signal,[16],"1.39 fold enrichment (6-mer frequency, TF over GST control)"
same,binding signal,[17],"1.33 fold enrichment (6-mer frequency, TF over GST control)"
same,binding signal,[18],"1.45 fold enrichment (6-mer frequency, TF over GST control)"
same,binding signal,[19],"1.18 fold enrichment (6-mer frequency, TF over GST control)"
